Test results published in PubChem BioAssay AID1159580 (chemical genetic matrix, 2015).
“And” between values parts separate entries of the source, which are not always exact repeats. Equal values may be shown once. Hit rate of the full screen: of about 5,500 compounds, about 2,000 (36%) were called active. Not shown: some 18% with an inconclusive outcome. Cut-off read from the data, not from the text of the source: active = normalized growth mostly below about 0.91 (no sharp cut-off); inconclusive = no clear call, values can overlap the other calls; inactive = mostly above about 0.92. Some of the results follow. A structure can be active in one record and inactive in another.

Experiment: chemical genetic growth profiling, strain panel (AID 1159580);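 note: tested at 20 µM; growth read once vehicle control cultures reached saturation at 30 °C; 1 = growth at the plate median or of vehicle wells; lower values mean less growth of the strain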
Details: S. cerevisiae deletion strains, growth OD

Measured: normalized growth

COc1ccc(-c2coc3cc(OC)ccc3c2=O)cc1
active: locus YBR229C, strain ROT2, stronger effect = lower value 0.908 | locus YDL101C, strain DUN1, stronger effect = lower value 0.891 | locus YDL185W, strain tfp1, stronger effect = lower value 0.896 | locus YDL192W, strain arf1, stronger effect = lower value 0.898 | locus YDR162C, strain NBP2, stronger effect = lower value 0.607 | locus YDR318W, strain mcm21, stronger effect = lower value 0.912 | locus YDR388W, stronger effect = lower value 0.92 | locus YDR502C, strain sam2, stronger effect = lower value 0.907 | locus YEL061C, strain CIN8, stronger effect = lower value 0.917 | locus YGL086W, strain mad1, stronger effect = lower value 0.906 | locus YGL248W, strain PDE1, stronger effect = lower value 0.876 | locus YGR078C, strain PAC10, stronger effect = lower value 0.811 | locus YGR135W, strain pre9, stronger effect = lower value 0.89 | locus YHR079C, strain IRE1 (second series), stronger effect = lower value 0.922 | locus YHR129C, strain ARP1, stronger effect = lower value 0.915 | locus YHR200W, strain rpn10, stronger effect = lower value 0.906 | locus YIL066C, strain RNR3, stronger effect = lower value 0.807 | locus YKL068W, stronger effect = lower value 0.93 | locus YKL085W, strain MDH1 (second series), stronger effect = lower value 0.928 | locus YKL085W, strain MDH1, stronger effect = lower value 0.928 | locus YKR001C, strain vps1, stronger effect = lower value 0.644 | locus YLR039C, strain RIC1, stronger effect = lower value 0.48 | locus YLR262C, strain YPT6, stronger effect = lower value 0.468 | locus YLR330W, strain CHS5, stronger effect = lower value 0.874 | locus YLR342W, strain FKS1 (second series), stronger effect = lower value 0.763 | locus YLR418C, strain cdc73, stronger effect = lower value 0.736 | locus YML124C, strain tub3, stronger effect = lower value 0.925 | locus YNL271C, strain bni1, stronger effect = lower value 0.918 | locus YNL298W, strain CLA4, stronger effect = lower value 0.906 | locus YNL307C, strain MCK1, stronger effect = lower value 0.543 | locus YOL147C, strain pex11, stronger effect = lower value 0.922 | locus YOR184W, strain ser1, stronger effect = lower value 0.783 | locus YPR163C, strain tif3, stronger effect = lower value 0.772
inactive: locus YAL013W, strain DEP1, stronger effect = lower value 0.933 | locus YBR021W, strain FUR4, stronger effect = lower value 1.02 | locus YCL029C, strain bik1, stronger effect = lower value 0.929 | locus YDL035C, strain GPR1, stronger effect = lower value 0.905 | locus YDL074C, strain BRE1, stronger effect = lower value 0.839 | locus YDR101C, strain arx1, stronger effect = lower value 0.92 | locus YDR150W, strain NUM1, stronger effect = lower value 0.94 | locus YER110C, stronger effect = lower value 0.907 | locus YER155C, strain BEM2, stronger effect = lower value 1.01 | locus YER167W, strain BCK2, stronger effect = lower value 0.906 | locus YGL078C, strain dbp3, stronger effect = lower value 0.936 | locus YGR252W, strain gcn5, stronger effect = lower value 0.851 | locus YHR079C, strain IRE1, stronger effect = lower value 0.976 | locus YHR094C, strain hxt1, stronger effect = lower value 0.949 | locus YIL073C, strain SPO22, stronger effect = lower value 0.783 | locus YIL125W, strain kgd1, stronger effect = lower value 0.941 | locus YIR030C, strain dcg1, stronger effect = lower value 0.931 | locus YJL134W, strain LCB3, stronger effect = lower value 0.941 | locus YJL168C, strain set2, stronger effect = lower value 0.936 | locus YJL187C, strain SWE1 (second series), stronger effect = lower value 0.891 | locus YJR043C, strain POL32, stronger effect = lower value 0.885 | locus YJR066W, strain TOR1, stronger effect = lower value 0.9 | locus YJR075W, strain HOC1, stronger effect = lower value 0.913 | locus YKL009W, strain mrt4, stronger effect = lower value 0.92 | locus YKL190W, strain CNB1, stronger effect = lower value 0.933 | locus YLR058C, strain SHM2, stronger effect = lower value 0.906 | locus YLR102C, strain apc9, stronger effect = lower value 0.941 | locus YLR113W, strain HOG1, stronger effect = lower value 0.984 | locus YLR268W, strain sec22, stronger effect = lower value 0.919 | locus YLR371W, strain rom2, stronger effect = lower value 0.933 | locus YML016C, strain PPZ1, stronger effect = lower value 0.922 | locus YML032C, strain rad52, stronger effect = lower value 0.942 | locus YMR078C, strain ctf18, stronger effect = lower value 0.929 | locus YMR223W, strain ubp8, stronger effect = lower value 0.911 | locus YMR263W, strain SAP30, stronger effect = lower value 0.898 | locus YMR307W, strain GAS1, stronger effect = lower value 0.658 | locus YNL067W, strain RPL9B, stronger effect = lower value 0.886 | locus YNL183C, strain NPR1, stronger effect = lower value 0.921 | locus YNL233W, strain BNI4, stronger effect = lower value 0.888 | locus YNL250W, strain rad50, stronger effect = lower value 0.943 | locus YNL322C, strain KRE1, stronger effect = lower value 0.936 | locus YNR052C, strain pop2, stronger effect = lower value 0.928 | locus YOL006C, strain TOP1, stronger effect = lower value 0.589 | locus YOL012C, strain htz1 0.966 | locus YOR061W, strain CKA2, stronger effect = lower value 0.899 | locus YOR069W, strain VPS5, stronger effect = lower value 0.937 | locus YOR136W, strain idh2, stronger effect = lower value 0.971 | locus YOR144C, strain elg1, stronger effect = lower value 0.937 | locus YOR231W, strain MKK1, stronger effect = lower value 0.982 | locus YOR316C, strain cot1, stronger effect = lower value 0.928 | locus YPL055C, strain LGE1, stronger effect = lower value 0.836 | locus YPL256C, strain CLN2, stronger effect = lower value 0.968 | locus YPR119W, strain clb2, stronger effect = lower value 0.947 | locus YPR141C, strain kar3, stronger effect = lower value 0.921 | locus YPR167C, strain met16, stronger effect = lower value 0.943 | strain wtn01, stronger effect = lower value 0.91
0.983 (inactive) and 0.669 (active): locus YJL095W, strain BCK1, stronger effect = lower value
0.973 (inactive) and 0.882 (active): locus YHR030C, strain SLT2, stronger effect = lower value
